Experimental data as given in the supplement of paper PMC10849652.
Of roughly 7,900 targets only a part is listed; those with a hit were picked by preference. About 0.6% of all pairs of compound and target were hits. Unmarked numbers belong to inactive results.

Columns and labels:
Test in all cases: log2 fold change, soluble protein after heating vs DMSO (PISA); higher = thermal stabilisation; K562 cells, 10 uM, 30 min; active = over 0.2 and 3.5 SD of the protein, either way, in both replicates (recomputed)
[1] = compound: COC1=CC=C(C=C1)CN2C=CC3=C2C=C(C=C3)C(=O)NO
How it was run: (§1)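 K562 cells at 2×10^6 cells/mL were treated for 30 min with 10 μM compound, and aliquots were heated for 3 min over 48°C-58°C before pooling. Extraction used PBS with 0.5% NP-40 at 4°C, and soluble protein was the supernatant after 21,000xg for 90 min, measured by TMTpro 16plex LC-MS/MS with channel sums equalised. Thermal stability values, relative to control samples and from duplicates, are log2 fold changes.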

[2] = compound: CON(C)C(=O)N1N=C(c2cc(F)ccc2F)S[C@@]1(CCCN)c1ccccc1 [filanesib]
How it was run: as §1

[3] = compound: CO[C@H]1C[C@@H]2CC[C@@H](C)[C@@](O)(O2)C(=O)C(=O)N2CCCC[C@H]2C(=O)O[C@H]([C@H](C)C[C@@H]2CC[C@H](n3cnnn3)[C@H](OC)C2)CC(=O)[C@H](C)/C=C(\C)[C@@H](O)[C@@H](OC)C(=O)[C@H](C)C[C@H](C)/C=C/C=C/C=C/1C [zotarolimus]
How it was run: as §1

[4] = compound: COc1cc(Nc2ncc3c(n2)-c2ccc(Cl)cc2C(c2c(F)cccc2OC)=NC3)ccc1C(=O)O [alisertib]
How it was run: as §1

[5] = compound: COc1cc2nc(-c3cc(F)ccc3O)nc(N[C@@H]3CNC[C@H]3C(C)(C)O)c2cc1OC
How it was run: as §1

[6] = compound: COc1cc2ncnc(Nc3ccc(F)c(Cl)c3)c2cc1OCCCN1CCOCC1 [gefitinib]
How it was run: as §1

[7] = compound: COc1cccc2cc(-c3nc([C@H]4CC[C@H](C(=O)O)CC4)n4ncnc(N)c34)[nH]c12
How it was run: as §1

[8] = compound: CS(=O)(=O)CCNCc1ccc(-c2ccc3ncnc(Nc4ccc(OCc5cccc(F)c5)c(Cl)c4)c3c2)o1 [lapatinib]
How it was run: as §1

[9] = compound: CS(=O)(=O)N1CCN(Cc2cc3nc(-c4cccc5[nH]ncc45)nc(N4CCOCC4)c3s2)CC1 [pictilisib]
How it was run: as §1

[10] = compound: CS(=O)(=O)c1ccc(-c2cnc(N)c(C(=O)Nc3ccccc3)n2)cc1
How it was run: as §1

[11] = compound: C[C@@H](Oc1cc(-c2cnn(C3CCNCC3)c2)cnc1N)c1c(Cl)ccc(F)c1Cl [crizotinib]
How it was run: as §1

[12] = compound: C[C@@H]1COCCN1C2=NC(=NC(=C2)C3(CC3)S(=O)(=O)C)C4=C5C=CNC5=CC=C4
How it was run: as §1

[13] = compound: C[C@H](C1=CC=C(C=C1)C(=O)NC2=C3C=CNC3=NC=C2)N
How it was run: as §1

[14] = compound: C[C@H](Nc1ncnc2nc[nH]c12)c1cc2cccc(Cl)c2c(=O)n1-c1ccccc1 [duvelisib]
How it was run: as §1

[15] = compound: Cc1cc(Nc2cc(CN3CCOCC3)c3nc(C)c(Cc4ccc(Cl)cc4F)n3n2)n[nH]1 [gandotinib]
How it was run: as §1

[16] = compound: Cc1cc(Nc2cc(N3CCN(C)CC3)nc(Sc3ccc(NC(=O)C4CC4)cc3)n2)n[nH]1 [tozasertib]
How it was run: as §1

[17] = compound: Cc1cc(SCc2sc(-c3ccc(C(F)(F)F)cc3)nc2C)ccc1OCC(=O)O
How it was run: as §1

[18] = compound: Cc1ccc(-n2nc(C(C)(C)C)cc2NC(=O)Nc2ccc(OCCN3CCOCC3)c3ccccc23)cc1 [doramapimod]
How it was run: as §1

[19] = compound: Cc1ccc(C(=O)N(CCCN)[C@@H](c2nc3cc(Cl)ccc3c(=O)n2Cc2ccccc2)C(C)C)cc1 [ispinesib]
How it was run: as §1

[20] = compound: COc1cc(C(=O)O)ccc1NC(=O)[C@@H]1N[C@@H](CC(C)(C)C)[C@](C#N)(c2ccc(Cl)cc2F)[C@H]1c1cccc(Cl)c1F [idasanutlin]
How it was run: as §1

UniProt Q96GX5, sequence (Q96GX5 whole entry, looked up): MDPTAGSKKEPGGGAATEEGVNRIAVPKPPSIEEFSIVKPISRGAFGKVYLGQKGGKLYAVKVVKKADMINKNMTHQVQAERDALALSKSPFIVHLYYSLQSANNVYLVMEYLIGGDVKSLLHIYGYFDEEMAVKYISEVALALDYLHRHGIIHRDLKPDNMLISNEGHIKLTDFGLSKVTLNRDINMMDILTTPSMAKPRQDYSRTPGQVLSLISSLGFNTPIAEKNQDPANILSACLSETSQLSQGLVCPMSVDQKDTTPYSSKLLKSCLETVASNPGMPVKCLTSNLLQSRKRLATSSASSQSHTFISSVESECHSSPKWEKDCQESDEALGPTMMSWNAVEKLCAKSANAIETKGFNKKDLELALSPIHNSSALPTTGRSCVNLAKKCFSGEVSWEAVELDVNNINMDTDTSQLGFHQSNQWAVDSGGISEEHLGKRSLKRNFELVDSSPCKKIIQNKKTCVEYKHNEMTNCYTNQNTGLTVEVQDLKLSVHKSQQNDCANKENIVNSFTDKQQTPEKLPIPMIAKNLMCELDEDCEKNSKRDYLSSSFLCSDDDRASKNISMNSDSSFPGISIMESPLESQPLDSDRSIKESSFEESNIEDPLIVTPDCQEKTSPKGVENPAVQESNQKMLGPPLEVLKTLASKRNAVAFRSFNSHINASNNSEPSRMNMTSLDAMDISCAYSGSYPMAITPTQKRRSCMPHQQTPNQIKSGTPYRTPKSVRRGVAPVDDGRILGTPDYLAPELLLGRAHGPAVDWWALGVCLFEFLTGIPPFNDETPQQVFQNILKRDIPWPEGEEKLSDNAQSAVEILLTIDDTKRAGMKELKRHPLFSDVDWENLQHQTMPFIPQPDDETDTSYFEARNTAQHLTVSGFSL
UniProt Q92604, sequence (Q92604 whole entry, looked up): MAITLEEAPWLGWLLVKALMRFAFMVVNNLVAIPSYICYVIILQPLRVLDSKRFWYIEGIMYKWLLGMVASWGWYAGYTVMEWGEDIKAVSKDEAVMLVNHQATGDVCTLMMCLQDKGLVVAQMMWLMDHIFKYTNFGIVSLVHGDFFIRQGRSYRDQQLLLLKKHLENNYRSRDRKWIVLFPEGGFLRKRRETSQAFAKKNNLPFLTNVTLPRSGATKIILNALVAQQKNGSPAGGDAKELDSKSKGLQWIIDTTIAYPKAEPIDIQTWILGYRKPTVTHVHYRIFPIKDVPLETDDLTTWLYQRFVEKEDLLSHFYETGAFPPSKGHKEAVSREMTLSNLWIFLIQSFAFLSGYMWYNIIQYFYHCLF
UniProt O43513, sequence (O43513 whole entry, looked up): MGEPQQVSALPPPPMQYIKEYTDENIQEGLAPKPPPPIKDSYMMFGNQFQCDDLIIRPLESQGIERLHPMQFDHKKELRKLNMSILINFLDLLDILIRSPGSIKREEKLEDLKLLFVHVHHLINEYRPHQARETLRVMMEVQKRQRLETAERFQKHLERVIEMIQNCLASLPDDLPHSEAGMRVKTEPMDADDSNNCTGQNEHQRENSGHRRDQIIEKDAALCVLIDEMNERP
UniProt O95819, sequence (O95819 whole entry, looked up): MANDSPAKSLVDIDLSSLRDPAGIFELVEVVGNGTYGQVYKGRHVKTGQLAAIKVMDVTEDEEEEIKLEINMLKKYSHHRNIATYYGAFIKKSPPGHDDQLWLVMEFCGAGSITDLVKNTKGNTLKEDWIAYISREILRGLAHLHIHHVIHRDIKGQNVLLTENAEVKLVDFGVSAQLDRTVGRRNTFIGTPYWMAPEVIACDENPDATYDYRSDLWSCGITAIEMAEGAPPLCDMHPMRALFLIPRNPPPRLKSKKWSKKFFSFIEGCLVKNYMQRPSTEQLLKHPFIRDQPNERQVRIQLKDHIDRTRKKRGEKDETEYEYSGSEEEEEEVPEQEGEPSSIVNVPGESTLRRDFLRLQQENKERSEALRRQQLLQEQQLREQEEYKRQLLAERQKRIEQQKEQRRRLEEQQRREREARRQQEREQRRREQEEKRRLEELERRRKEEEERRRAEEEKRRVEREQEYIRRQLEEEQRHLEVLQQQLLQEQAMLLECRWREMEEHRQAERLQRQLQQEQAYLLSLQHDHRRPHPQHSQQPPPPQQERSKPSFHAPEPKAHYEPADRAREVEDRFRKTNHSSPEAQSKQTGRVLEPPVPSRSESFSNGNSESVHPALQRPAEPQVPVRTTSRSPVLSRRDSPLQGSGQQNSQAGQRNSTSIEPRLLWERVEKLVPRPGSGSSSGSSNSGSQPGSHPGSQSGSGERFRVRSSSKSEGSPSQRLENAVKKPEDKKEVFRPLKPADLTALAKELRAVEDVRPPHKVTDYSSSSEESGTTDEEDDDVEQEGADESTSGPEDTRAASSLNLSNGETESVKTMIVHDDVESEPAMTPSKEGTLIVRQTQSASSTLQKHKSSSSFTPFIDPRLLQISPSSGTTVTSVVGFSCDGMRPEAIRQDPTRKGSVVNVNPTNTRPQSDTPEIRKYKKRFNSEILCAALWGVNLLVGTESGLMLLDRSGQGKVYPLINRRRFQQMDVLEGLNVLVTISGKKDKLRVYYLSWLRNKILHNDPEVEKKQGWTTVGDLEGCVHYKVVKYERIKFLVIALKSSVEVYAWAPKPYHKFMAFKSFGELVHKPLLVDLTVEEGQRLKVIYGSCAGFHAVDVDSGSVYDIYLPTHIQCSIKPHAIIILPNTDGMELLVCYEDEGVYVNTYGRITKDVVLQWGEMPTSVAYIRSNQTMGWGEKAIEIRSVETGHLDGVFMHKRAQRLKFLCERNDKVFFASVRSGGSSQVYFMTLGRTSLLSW
UniProt Q15528, sequence (Q15528 whole entry, looked up): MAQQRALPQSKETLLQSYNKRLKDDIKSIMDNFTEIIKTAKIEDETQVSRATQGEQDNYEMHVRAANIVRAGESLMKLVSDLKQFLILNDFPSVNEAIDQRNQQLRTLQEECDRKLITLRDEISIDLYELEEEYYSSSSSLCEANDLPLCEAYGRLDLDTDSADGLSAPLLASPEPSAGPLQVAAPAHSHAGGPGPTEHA
UniProt Q96LU5, sequence (Q96LU5 whole entry, looked up): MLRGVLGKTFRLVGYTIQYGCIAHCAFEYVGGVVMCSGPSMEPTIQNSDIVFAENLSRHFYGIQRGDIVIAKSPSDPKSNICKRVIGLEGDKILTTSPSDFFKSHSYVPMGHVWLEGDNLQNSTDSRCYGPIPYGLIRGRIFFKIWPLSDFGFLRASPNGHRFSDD
UniProt Q08334, sequence (Q08334 whole entry, looked up): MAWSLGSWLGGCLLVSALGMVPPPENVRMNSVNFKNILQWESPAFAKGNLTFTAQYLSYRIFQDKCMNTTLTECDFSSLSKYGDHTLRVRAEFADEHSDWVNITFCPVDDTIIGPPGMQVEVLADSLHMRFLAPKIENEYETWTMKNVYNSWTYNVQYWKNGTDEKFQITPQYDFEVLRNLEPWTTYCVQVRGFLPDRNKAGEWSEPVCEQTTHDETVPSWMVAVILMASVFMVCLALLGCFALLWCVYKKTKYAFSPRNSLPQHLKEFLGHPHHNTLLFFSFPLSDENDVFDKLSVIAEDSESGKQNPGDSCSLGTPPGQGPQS
UniProt Q12851, sequence (Q12851 whole entry, looked up): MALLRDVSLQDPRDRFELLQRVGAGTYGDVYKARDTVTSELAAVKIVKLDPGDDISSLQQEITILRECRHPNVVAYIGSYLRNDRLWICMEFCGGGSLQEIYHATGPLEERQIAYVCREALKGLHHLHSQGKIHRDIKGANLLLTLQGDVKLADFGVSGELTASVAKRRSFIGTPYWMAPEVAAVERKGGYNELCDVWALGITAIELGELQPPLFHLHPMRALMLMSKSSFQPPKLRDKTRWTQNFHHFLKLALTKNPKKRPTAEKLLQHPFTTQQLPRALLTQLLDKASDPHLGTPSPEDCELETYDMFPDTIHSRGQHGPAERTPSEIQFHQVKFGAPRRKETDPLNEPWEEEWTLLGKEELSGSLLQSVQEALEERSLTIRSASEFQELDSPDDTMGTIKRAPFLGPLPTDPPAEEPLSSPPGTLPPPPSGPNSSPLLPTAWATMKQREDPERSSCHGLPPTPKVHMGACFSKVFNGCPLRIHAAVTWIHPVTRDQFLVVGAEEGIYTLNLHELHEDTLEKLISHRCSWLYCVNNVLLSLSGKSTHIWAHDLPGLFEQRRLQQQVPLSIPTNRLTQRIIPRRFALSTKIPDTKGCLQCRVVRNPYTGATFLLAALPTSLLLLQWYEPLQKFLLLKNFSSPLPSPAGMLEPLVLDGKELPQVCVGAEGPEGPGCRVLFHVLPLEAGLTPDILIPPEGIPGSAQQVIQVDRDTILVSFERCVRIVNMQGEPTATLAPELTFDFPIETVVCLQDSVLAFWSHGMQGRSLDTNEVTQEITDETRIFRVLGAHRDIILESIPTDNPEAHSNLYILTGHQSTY
UniProt Q9UPY8, sequence (Q9UPY8 whole entry, looked up): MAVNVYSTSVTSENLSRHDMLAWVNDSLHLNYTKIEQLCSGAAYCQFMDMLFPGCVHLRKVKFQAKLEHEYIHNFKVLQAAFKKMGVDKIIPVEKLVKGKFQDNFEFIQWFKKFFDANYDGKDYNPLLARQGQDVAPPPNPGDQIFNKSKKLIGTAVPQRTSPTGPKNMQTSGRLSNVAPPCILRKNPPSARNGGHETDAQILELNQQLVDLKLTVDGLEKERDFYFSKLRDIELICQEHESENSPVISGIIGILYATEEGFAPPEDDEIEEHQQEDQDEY
UniProt P43361, sequence (P43361 whole entry, looked up): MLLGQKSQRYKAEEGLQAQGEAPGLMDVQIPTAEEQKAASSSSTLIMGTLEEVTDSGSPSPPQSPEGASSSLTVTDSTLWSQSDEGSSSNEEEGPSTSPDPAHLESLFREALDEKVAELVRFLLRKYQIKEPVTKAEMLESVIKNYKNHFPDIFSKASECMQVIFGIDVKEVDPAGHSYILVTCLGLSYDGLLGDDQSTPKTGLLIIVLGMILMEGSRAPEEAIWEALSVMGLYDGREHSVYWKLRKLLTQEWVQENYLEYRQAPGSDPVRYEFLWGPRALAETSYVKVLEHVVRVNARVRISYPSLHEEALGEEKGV

Row | Target | log2 fold change [1] | log2 fold change [2] | log2 fold change [3] | log2 fold change [4] | log2 fold change [5] | log2 fold change [6] | log2 fold change [7] | log2 fold change [8] | log2 fold change [9] | log2 fold change [10] | log2 fold change [11] | log2 fold change [12] | log2 fold change [13] | log2 fold change [14] | log2 fold change [15] | log2 fold change [16] | log2 fold change [17] | log2 fold change [18] | log2 fold change [19] | log2 fold change [20]
1 | JAK3 (UniProt P52333) | -0.216 | -0.019 | 0.018 | 0.052 | -0.083 | -0.047 | -0.02 | 0.01 | -0.056 | 0.001 | 0.048 | 0.142 | -0.062 | 0.133 | -0.132 | 0.032 | 0.135 | -0.071 | 0.087 | 
2 | MAP4K2 (UniProt Q12851) | 0.02 | -0.143 | -0.083 |  | 0.426 | 0.034 |  | -0.011 |  | -0.032 |  |  | -0.129 |  |  | 0.158 |  | -0.091 |  | 
3 | MASTL (UniProt Q96GX5) | 0.147 | -0.09 | 0.088 | -0.09 |  | -0.107 | -0.155 |  |  | -0.058 | 0.092 | 0.179 | 0.046 | -0.199 |  |  | -0.12 | -0.075 | 0.099 | 0.072
4 | MAGEA8 (UniProt P43361) | 0.061 |  | 0.108 |  | 0.057 | -0.069 |  | -0.032 | 0.145 |  | -0.003 |  | 0.134 | -0.082 | -0.472 (active) | -0.007 | -0.002 | 0.037 | -0.034 | 0.002
5 | MAP3K20 (UniProt Q9NYL2) | 0.04 | 0.075 | 0.033 |  | 0.048 | -0.042 | -0.059 | 0 | -0.02 | -0.003 | -0.01 | -0.065 | 0.059 | -0.022 | -0.025 | 0.002 | 0.053 | -0.072 | -0.141 | 0.064
6 | LPGAT1 (UniProt Q92604) | 0.124 | -0.021 | 0.001 | 0.032 | -0.082 | -0.059 | 0.12 | 0.15 |  | -0.01 | -0.101 | 0.073 | 0.015 | -0.02 |  | -0.088 | 0.16 | -0.038 | -0.237 | -0.098
7 | LMBR1 isoform 3 (UniProt Q8WVP7) | -0.165 | -0.267 | -0.033 | 0.016 | -0.218 |  | 0.029 | -0.043 | 0.043 | 0.086 | -0.198 | 0.019 | -0.05 | 0.095 | -0.812 (active) | 0.028 | 0.04 | 0.032 | -0.477 | 0.156
8 | MED22 (UniProt Q15528) | -0.03 | -0.008 | 0.047 | 0.019 |  | 0.017 | -0.171 |  |  | 0.013 | -0.082 | 0.027 | 0.027 | 0.158 |  | -0.036 | 0.049 | 0.027 | -0.098 | -0.023
9 | MAP3K20 isoform 2 (UniProt Q9NYL2) | 0.044 | 0.068 |  |  | 0.036 | -0.003 | -0.242 | -0.121 |  | 0.038 | -0.182 | 0.082 |  |  |  | -0.191 |  | 0.096 |  | 0.407
10 | IMMP1L (UniProt Q96LU5) | -0.041 | -0.067 | -0.034 | -0.252 (active) | 0.005 | -0.022 | 0.016 | -0.062 |  | 0.024 | 0.121 | 0.045 | -0.05 | 0.088 |  | -0.058 | 0.012 | 0.015 | -0.063 | -0.067
11 | LYN isoform 2 (UniProt P07948) | -0.2 | -0.212 | -0.054 |  | 0.074 | 0.069 |  | -0.046 |  | -0.791 (active) | -0.211 | -0.281 | -0.294 |  |  |  |  | 0.159 |  | -0.027
12 | MED7 (UniProt O43513) | -0.021 | -0.01 | 0.07 |  | -0.049 | -0.022 |  | -0.116 |  | -0.03 | 0.11 | -0.031 | -0.081 | -0.046 |  | 0.004 | 0.049 | -0.199 | 0.017 | -0.159
13 | MAPRE3 isoform 2 (UniProt Q9UPY8) | 0.192 |  | 0.008 |  | -0.176 | -0.02 |  | -0.265 |  |  | 0.22 |  | 0.06 |  |  | -0.264 |  | 0.007 |  | 0.155
14 | LGALS8 isoform 2 (UniProt O00214) | 0.202 | 0.264 | 0.053 | -0.021 |  |  | -0.278 |  | -0.183 | -0.002 | -0.023 | -0.255 | 0.323 | -0.223 | -0.144 | 0.016 | 0.204 | 0.146 |  | 0.182
15 | MARK2 (UniProt E9PC69) | -0.028 | 0.128 | 0.122 |  | -0.765 (active) | -0.025 |  | 0.085 |  | 0.068 | -0.323 | -0.049 | 0.15 | -0.181 |  | -0.263 | 0.12 | 0.119 | -0.232 | 0.106
16 | ILF3 (UniProt Q12906) | 0.033 | 0.156 |  | -0.203 |  | -0.13 | 0.045 |  |  | -0.152 | -0.201 | -0.284 |  |  |  |  |  | 0.026 |  | 
17 | ITGA2B (UniProt P08514) | 0.004 | 0.086 | -0.065 |  | 0.074 | -0.086 |  | 0.033 | -0.589 (active) | -0.076 | -0.068 | -0.077 | 0.045 | -0.11 | 0.283 | 0.15 | 0 | 0.031 | -0.088 | 0.138
18 | MAN2B2 (UniProt Q9Y2E5) | -0.077 | -0.027 |  | 0.022 | -0.038 | 0.044 | 0.075 | -0.026 |  | 0.051 | -0.014 | 0.055 |  | 0.094 |  | -0.044 | 0.004 | 0.017 | -0.147 | -0.012
19 | LAMP2 isoform 2 (UniProt P13473) | -0.049 |  | 0.022 | -0.105 | -0.027 | -0.039 | 0.09 | -0.104 | 0.075 |  | -0.424 (active) | 0.119 | -0.051 | 0.344 (active) | 0.066 | -0.071 | 0.011 | 0.002 |  | 0.017
20 | MAP4K4 isoform 3 (UniProt O95819) | -0.021 | 0.032 | 0.021 |  | -0.05 | 0.01 | 0.02 | -0.021 | -0.153 | -0.058 |  | 0.002 | -0.055 | 0.091 | 0.311 | -0.169 | 0.017 | -0.156 | -0.05 | 0.093
21 | IL10RB (UniProt Q08334) | -0.161 | 0.299 |  |  | 0.048 | 0.088 |  | 0.011 | 0.025 | 0.004 | 0.009 | -0.031 |  | 0.018 | -0.238 | -0.122 | 0.089 | -0.007 |  | -0.008
